High-throughput results as filed in PubChem.
Sampled rows, rich in hits. Any-hit rate of the full collection: about 1.5%.
EBV gp42 inh = blocks Epstein-Barr virus glycoprotein 42 binding; Fluorescence polarization binding assay, mP read-out; inhibition, % (tested at 21.74 µM); 0.42% of 220,000 active; in the data active = inhibition above about 50%
Target sequence (Q1HVG2 whole entry, looked up): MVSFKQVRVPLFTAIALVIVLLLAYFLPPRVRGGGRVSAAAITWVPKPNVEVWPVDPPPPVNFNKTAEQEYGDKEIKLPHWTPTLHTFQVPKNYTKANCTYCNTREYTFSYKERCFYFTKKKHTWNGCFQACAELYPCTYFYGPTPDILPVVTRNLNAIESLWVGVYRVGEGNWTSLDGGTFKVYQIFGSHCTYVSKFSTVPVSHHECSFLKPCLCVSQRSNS
MEX-5 binding = C. elegans MEX-5 TCR-2 RNA binding activity; Q9XUB2; AID 1832; activity score (negative = inhibition of binding), % at 10 µM; MEX-5/FITC-TCR2 RNA binding, fluorescence polarization; stronger effect = lower value; 0.38% of 300,000 active;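 active = inhibition past about -25% in most replicates, and total fluorescence under double the plate's negative control median, limit read from the data; inconclusive = replicates evenly split on the limit, or fluorescence at least double controls; inactive = too little inhibition in most replicates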;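 also: 0% = DMSO and -100% = 5 µM competing unlabeled TCR2 RNA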
Bcl-xL primary = inhibitors of human Bcl-xL. Q07817. GST-Bcl-xL / FITC-Bim BH3 peptide fluorescence polarization. inhibition, % at 10.9 µM. 0.7% of 320,000 active. AID 2129;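 active = inhibition above the mean of all tested compounds plus 3 SD, cutoff set per campaign, cut at about 30% in these data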;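 also: 0% = DMSO wells and 100% = unlabeled Bim-BH3 peptide competitor; inhibitors lower millipolarization by displacing the labeled peptide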
Target sequence (Q07817 whole entry, looked up): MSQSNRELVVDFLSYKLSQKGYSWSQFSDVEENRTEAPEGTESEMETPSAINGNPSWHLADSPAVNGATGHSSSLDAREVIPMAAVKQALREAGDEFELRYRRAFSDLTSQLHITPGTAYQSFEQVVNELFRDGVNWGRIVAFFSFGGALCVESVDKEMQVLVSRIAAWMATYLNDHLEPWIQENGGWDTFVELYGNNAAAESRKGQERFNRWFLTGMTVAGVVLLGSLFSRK
GLD-1 TGE inh = GLD-1-TGE RNA interaction inhibition (C. elegans); purified GLD-1 + fluorescein TGE RNA, fluorescence polarization; inhibition, % at 5.96 µM; 0.44% of 320,000 active; AID 2280;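 active = percent inhibition above a per-plate cutoff, the plate mean of test compounds plus 3 SD, cut at about 30% in these data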;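 also: 0% = DMSO wells with GLD-1 and probe and 100% = wells lacking GLD-1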
MCL1-BIM inh = disrupts human MCL1 binding to BIM-BH3 peptide; 0.68% of 320,000 active; GST-MCL1 / FITC-Bim-BH3 fluorescence polarization; Q07820; AID 2057; inhibition, % at 10.9 µM;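 active = inhibition above the mean inhibition of all tested compounds plus 3 SD, set per campaign, cut at about 40% in these data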;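 also: 0% = DMSO wells and 100% = unlabeled Bim-BH3 peptide control; higher means more loss of mP so more displacement of Bim peptide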
E coli Lon inh = E. coli protease La inhibition; purified E. coli Lon protease, fluorescence polarization; inhibition, % at 7.94 µM; 0.42% of 360,000 active; AID 602123; in the data active = inhibition above about 13%, passing the limit was not always enough;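 also: 0% = enzyme with probe and DMSO and 100% = no enzyme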
Numbers without * were called inactive; ? = inconclusive; · = no result given.

SMILES	EBV gp42 inh	MEX-5 binding	Bcl-xL primary	GLD-1 TGE inh	MCL1-BIM inh	E coli Lon inh
O=C(COc1ccc2c3c(c(=O)oc2c1)CCCC3)N1CCN(c2ccccc2)CC1	·	1.3	4.3	0.1	4.1	5.2
COC(=O)c1scc2c(=O)cc(C(F)(F)F)[nH]c12	40.6	-14.8	35.2*	29.5	39.5	22.4
CCN(CC)CCN1CCn2c3c(c4cc(C)ccc42)CCCC31 (stereo unspecified)	1.2	-12.8	35.8*	10.0	45.5*	7.7
CC(OC(=O)Cc1c[nH]c2ccccc12)C(=O)Nc1ccc(S(N)(=O)=O)cc1 (stereo unspecified)	·	2.3	-2.6	7.6	-3.9	-2.2
Nc1nc2c(nnn2C2CC(O)C(CO)O2)c(=O)[nH]1 (stereo unspecified)	·	·	·	·	·	-5.8
Cc1ccc(S(=O)(=O)Nc2nc3ccccc3nc2NCc2ccco2)cc1C	13.3	-2.4	9.3	6.5	7.9	-5.8
c1ccc2c(c1)[nH]c1c3ccccc3sc21	-10.3	1.1	-4.6	2.5	-12.0	1.3
C[C@H](CO)N1C[C@H](C)[C@@H](CN(C)S(=O)(=O)c2ccc(Cl)cc2)Oc2ccc(NS(=O)(=O)c3ccccc3)cc2CC1=O	·	·	·	3.0	·	18.9*
COc1ccc(CCNC(=O)COC(=O)c2cc(S(=O)(=O)N3CCOCC3)ccc2C)cc1OC	·	·	·	0.2	·	-11.3
CC1CCc2c(sc3nc(CN4CCOCC4)nc(NS(=O)(=O)c4cccc([N+](=O)[O-])c4)c23)C1 (stereo unspecified)	59.3*	1.0	-1.7	1.3	4.3	0.1
O=C(CCc1nc2ccccc2[nH]1)Nc1ccc(F)cc1	-12.2	1.6	-3.5	5.0	-8.6	-4.4
C=CCn1c(=O)/c(=C\c2ccccn2)s/c1=C(/C#N)C(=O)NCC1CCCO1 (stereo unspecified)	3.3	-27.9*	-1.3	3.7	-5.4	-9.3
Cc1ccccc1CSc1nnc2ccc(-c3ccncc3)nn12	4.9	0.9	-3.0	-3.4	3.5	9.5
CC(C)(C)[C@@H]1COC(=O)[C@H](Cc2ccc(F)cc2)C/C=C\C[C@H](CC(=O)N(CCO)Cc2ccccc2)C(=O)N1	·	·	·	1.1	·	2.1
S=C(Nc1ccc2nc(-c3ccccn3)c(-c3ccccn3)nc2c1)N1CCCCCC1	6.6	-17.1	34.9*	14.8	41.1*	2.4
CN1C(=O)c2cccc3c(Cl)ccc(c23)C1=O	1.9	-1.6	7.3	3.6	10.5	4.1
Cc1ccc2cc(CCNS(=O)(=O)c3ccc(F)cc3)c(=O)[nH]c2c1C	-10.0	-2.6	-2.0	3.0	4.8	-3.7
O=C(COC(=O)c1cn(-c2ccccc2)nc1-c1ccc(F)cc1)Nc1ncc(Cl)cc1Cl	-11.9	-3.9	11.8	-9.6	11.3	2.2
CCc1ccc(/C=C2\Oc3cc(OS(C)(=O)=O)ccc3C2=O)cc1	-1.3	-1.1	-2.8	2.0	-2.4	-11.4
O=C(O)CN1C(=O)c2cccc3c(Br)ccc1c23	·	-1.6	8.0	7.6	0.1	-4.8
O=[N+]([O-])c1cc(-c2ccc(/C=N/n3cnnc3)o2)ccc1Cl	·	-39.8*	1.4	-3.6	13.2	5.2
CCCCC1=CC2=CC(=O)C(C)(OC(=O)c3cccs3)C(=O)C2=CO1 (stereo unspecified)	·	-11.9	27.2	30.2	38.9	-20.0
CCOC(=O)C(Cc1c[nH]c2ccc([N+](=O)[O-])cc12)(NC(C)=O)C(=O)OCC	·	·	·	·	·	-11.0
Cc1cc(C)c(C#N)c(SCC(=O)N2CCCCC2)n1	119.3*	-0.8	1.4	-0.5	-10.3	-8.9
COc1ccc(C(=O)c2sc3nc(C)cc(-c4cccs4)c3c2N)cc1	101.9*	-44.4*	·	·	·	-73.9
SMILES	EBV gp42 inh	MEX-5 binding	Bcl-xL primary	GLD-1 TGE inh	MCL1-BIM inh	E coli Lon inh
CN(C)/C=N/n1cnc2ccccc2c1=O	-9.5	1.2	34.2*	-0.5	1.1	0.6
CCNC(=O)c1cc2c(=O)n3cccc(C)c3nc2n(Cc2ccc(C)cc2)c1=N	-15.8	-78.1*	-9.5	-9.9	-7.0	4.8
C=CCc1cccc(/C=N/c2ncn[nH]2)c1O	-14.3	1.6	3.7	-2.1	14.2	8.0
CC(OC(=O)c1c2c(nc3ccccc13)/C(=C\c1ccc3c(c1)OCO3)CCC2)C(=O)Nc1ccc(S(N)(=O)=O)cc1 (stereo unspecified)	149.3*	·	·	·	·	76.8*
CCNC(=O)C1CCCN(C(=O)C(c2ccccc2)c2ccccc2)CC1 (stereo unspecified)	·	·	·	·	·	5.0
CCN1CCN(C(=O)c2ccc3c(=O)n(Cc4ccccc4OC)c(=S)[nH]c3c2)CC1	-11.6	-28.8*	-2.5	3.7	-3.8	1.3
CSC1=NC(C(Cl)(Cl)Cl)N=C(c2ccccc2)N1 (stereo unspecified)	-5.1	0.2	2.5	1.2	-0.5	-2.1
C/C(=N\NC(=O)c1nnn(-c2nonc2N)c1-c1ccc(Cl)c(Cl)c1)c1ccncc1	·	3.0	-3.0	-2.9	-0.8	-2.1
COC(=O)CN(c1cc([N+](=O)[O-])ccc1OC)S(C)(=O)=O	-10.0	-0.6	3.6	0.3	0.7	-11.7
O=C(OCCN1C(=O)c2ccccc2C1=O)c1ccc(S(=O)(=O)N2CCCCCC2)cc1	8.9	·	0.1	11.6	-3.8	9.9
CCN(CC)c1ccc(/C=c2/sc3nnc(-c4ccccc4C)n3c2=O)cc1	171.6*	-62.6*	-51.7	-69.3	-81.6	-108.9
Cc1cc(C)cc(-n2c(N)c(C(=O)Nc3c(C)n(C)n(-c4ccccc4)c3=O)c3nc4ccccc4nc32)c1	11.5	1.1	32.0*	6.7	-0.2	0.6
CCN(CC)C(=O)CN1CCC(n2c(C)nc3cc(C(F)(F)F)ccc32)CC1	8.9	-9.6	30.6*	11.0	34.1	-14.3
Cc1nc(N2CCN(Cc3ccccc3)CC2)c(C#N)c2c1COC(C)(C)C2	23.9	-33.5*	26.2	8.2	23.7	9.8
O=C(O)COn1c(-c2ccccc2)nc2ccc([N+](=O)[O-])cc21	73.2*	-1.0	16.8	9.9	35.0	1.0
COc1ccc2c(ccc[n+]2[O-])c1	·	·	·	·	·	-11.3
CCS(=O)(=O)N1Cc2ccccc2CC1C(=O)Nc1cccc(S(=O)(=O)N(C)C)c1 (stereo unspecified)	·	-0.1	-5.1	-1.3	-3.1	3.3
N#Cc1ccccc1CN1C(=O)S/C(=C/c2cccn2-c2ccc(C(=O)O)cc2)C1=O	-1.4	0.9	3.3	1.0	19.9	-10.8
CCN(CC)C(=O)/C(=C\c1ccc(Br)cc1)NC(=O)c1ccccc1OC	60.7*	1.1	6.6	-3.7	8.7	-4.8
COc1ccc(C(=O)c2sc3nc(C)cc(-c4cccs4)c3c2N)cc1OC	60.8*	-53.5*	5.6	5.4	-12.4	-199.8
COc1ccc(OC)c(S(=O)(=O)N2CCCC(C(=O)N3CCCCCC3)C2)c1 (stereo unspecified)	·	1.3	0.2	1.5	2.6	-4.4
C=CCOc1ccc(C2C(C(=O)c3ccco3)=C(O)C(=O)N2c2nnc(C)s2)cc1 (stereo unspecified)	42.9	-6.8	33.3*	21.4	26.8	-0.1
COCCn1c(=NC(=O)C2COc3ccccc3O2)sc2cc(S(N)(=O)=O)ccc21 (stereo unspecified)	-8.9	-3.2	-5.4	7.2	-2.1	-6.3
COc1ccc(C(=O)Nc2nnc(CC(=O)N/N=C/c3ccc(O)cc3O)s2)cc1	·	?	3.5	43.4*	4.4	-67.5
COc1ccc(C2=C(c3ccccc3)OC(OC)c3cc(F)ccc32)cn1 (stereo unspecified)	·	·	·	·	·	3.4
